Source: ChEMBL document CHEMBL4513216, “Probing the Open Global Health Chemical Diversity Library for Multistage-Active Starting Points for Next-Generation Antimalarials” (ACS Infect Dis, 2020)
About 2,700 (4%) of roughly 68,000 compounds showed an effect of 50% or more. Many of the other results were omitted from the sample, so strong results are more common in it than they were.

test system: Plasmodium berghei; experiment: Screen against P. berghei liver stage (PbLuc), transformed with Luciferase, at 2uM; format: functional, HepG2; conditions: tested at 2 uM

Structure (SMILES)	INHIBITION [%]
Nc1ncccc1C(=O)NCc1ccc(Br)cc1	49.69
Cc1cccc(CN2CC[C@@H]3[C@@H]2CCN3C(=O)c2cnoc2C)n1	-15.6
O=C1Nc2ccccc2CNC12CCN(CC1CCCC1)CC2	-7.08
NC(=O)C1CCN(C(=O)NCc2ccc3c(c2)OCCO3)CC1	42.17
CC1=Nc2c(c(=O)[nH]n2C(C)C)C(c2ccc3c(c2)OCCO3)S1 (centres undefined)	-19.21
COc1c(C2CCCN2Cc2noc(C(C)C)n2)c(C)nn1C (centres undefined)	59.93
Cn1c2c(ccc1=O)CC(Nc1ncc(F)cn1)CC2 (centres undefined)	6.22
COCC(=O)N1CCN(C(=O)Cc2cccs2)[C@H]2CS(=O)(=O)C[C@H]21	54.47
COc1cccc(N2CCC(N3C[C@@H](NC(C)=O)[C@H](C(C)C)C3)CC2)c1	52.98
Cc1noc(C)c1CN(C)C(=O)c1ccc(C(N)=O)nc1	17.31
CNC(=O)c1cccnc1NCCOc1ccc(CC#N)cc1	54.29
O=C1NC[C@@]2(C(=O)O)CN(Cc3cccc(Oc4ccccc4)c3)C[C@@H]12	24.55
Cc1nnc(C(C)N(C)Cc2c(C)nn(-c3ccccc3C)c2C)o1 (centres undefined)	29.39
C[C@@H](O)[C@H](NC(=O)c1csc2nc(-c3ccccc3F)cn12)C(N)=O	16.95
Cc1cc(Cn2cc(C#N)c(=O)c3ccccc32)no1	-0.45
N#Cc1ccccc1CN1C[C@H]2CC[C@@H](C1)N(Cc1cscn1)C2=O	-66.52
CCCc1nc(C(=O)N[C@H]2COC[C@@H]2N2CCN(C)CC2)cs1	-0.83
Cc1nccn1-c1ccc(C(C)Nc2cnn(C)c(=O)c2Cl)cc1 (centres undefined)	39.58
COc1ccccc1CC(=O)N1CCC(NCc2c[nH]nc2C)CC1	-14.17
COc1cccc(CN2CCC3(CCN(c4ncc(C)cn4)CC3)C2)c1	13.26
O=C(O)c1nnn(-c2ccc(OC(F)(F)F)cc2)c1-c1ccncc1	3.22
CC(NCC1CCN(CCO)CC1)c1ccc(Cl)cc1 (centres undefined)	56.49
Cc1nc(C2CCN(C(=O)c3cscn3)CC2)c2sccn12	45.5
CCc1nnc2n1CCN(C(=O)CN(C)Cc1ccccc1)C2	-34.45
O=C(COC1CCCC1)Nc1ncn(CC(=O)N2CCCCCC2)n1	22.29
CC1CCN(CCNC(=O)c2cncnc2C(C)C)CC1	25.35
Cc1cc(N2Cc3cnn(CCO)c3C2)nc(-c2ccccc2O)n1	53.55

Structure (SMILES)	INHIBITION [%]
CCS(=O)(=O)CC(=O)Nc1ccccc1N1CCc2ccccc21	6.07
Cn1nccc1C(=O)N1CCC(c2ncc(Cl)cc2S(C)(=O)=O)CC1	76.78
COCCN(CC1CC1)c1nc(CCN)nc2sc(C)c(C)c12	13.65
COCCC(C)NS(=O)(=O)c1ccc(C)c(N(C)C)c1 (centres undefined)	52.6
COc1cccc(-n2nnc(C(=O)N3CCCC3)c2C)c1	-32.49
Cn1c(Cn2cccn2)nnc1C1CCN(Cc2ccccc2Cl)CC1	15.75
COc1ncccc1CNC(=O)NC(C)Cn1cccn1 (centres undefined)	31.7
O=C(CN1CCc2cncnc2C1)NCCOc1cccc(Cl)c1	29.54
CCNC(=O)CNC(=O)c1nc(C2CC2)n(-c2ccccc2Cl)n1	13.01
CC(c1ccccn1)N(C)C(=O)NCCn1c(=O)oc2ccccc21 (centres undefined)	40.4
CC1CCN(C(=O)CN2CC(c3nc(C4CC4)no3)C2)CC1	12.57
Cc1ccc(C)n1-c1ccsc1C(=O)NCC(=O)N1CCCC1	36.34
Cc1ccccc1OCC(=O)NCC(c1ccc(N(C)C)cc1)N(C)C (centres undefined)	36.6
CC(Cc1cccs1)NC(=O)CCn1cccn1 (centres undefined)	0.66
CC(C)N1CCCC(C(=O)N2CCN(c3nsc4ccccc34)CC2)C1 (centres undefined)	-52.08
Cc1cccc(CNC[C@H]2Cn3ccnc3CO2)n1	9.42
Cc1ccc([C@@]2(O)CC[C@@H]3CN(S(=O)(=O)c4cn(C)nc4C)C[C@@H]32)cc1	55.74
CC(C)C(=O)NCCNC(=O)C12CCC(=O)N1c1cc(Cl)ccc1S2 (centres undefined)	79.21
O=C(NCC1CCCO1)c1cc(-c2ccncc2)c2cnccc2n1 (centres undefined)	26.69
Cc1n[nH]c(C2CN(CC(=O)NCCc3ccc(F)cc3)CCO2)n1 (centres undefined)	5.47
CN(Cc1cnc(N)nc1)C(=O)c1coc(COc2ccccc2)n1	-31.73
COC1CCN(C(=O)C2CC(=O)N(c3ccccc3Br)C2)CC1 (centres undefined)	22.86
CC(CNC(=O)N1CCN(CC(F)F)CC1)Cc1cccs1 (centres undefined)	-47.2
CC(=O)c1ccccc1-c1cc(C(=O)O)cc(S(=O)(=O)NC(C)C)c1	17.48
Cn1cnc2c1CCN(c1ccnc(-c3ccccc3)n1)C2	56.33
COCCN(Cc1nccs1)C(=O)c1c(C)cc(C)[nH]c1=O	-1.63
CC(C)OCc1ccccc1CNC(=O)C(C)(C)C	-26.08
